According to PubChem BioAssay AID720519 (National Center for Advancing Translational Sciences (NCATS), 2013):
Results filed as inconclusive are left out. The call rests on the fitted dose curve; in most records, active means well fitted activation curve with a large enough effect; inconclusive means small, poorly fitted or top-dose-only effect; inactive means flat fitted curve, though single readings scatter.

assay: qHTS for Inhibitors of Cell Surface uPA Generation: Confirmatory Assay for Cherry-picked Compounds; settings: cell surface uPA activity generation, qHTS confirmation; series mostly up to 115 µM; inhibition: at the top concentration; further: 0% is about no effect
Procedure, shortened: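 RAW 264.7 cells at 4000/well, incubated overnight, then treated with compounds. After 24 h at 37 C, viability was read by ATPlite luminescence. An increase in signal indicates blocked uPA-dependent LF entry.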

inhibition, inactive:
O=C(NC[C@H]1CCCO1)c1cccc2c1C(=O)c1ccc(-c3ccc(F)cc3OCc3ccccc3)cc1S2(=O)=O -2.02%, O=C(N/N=C/c1cccs1)c1ccco1 -2.33%, CC(C)C[C@H]1CN([C@@H](CC(C)C)CN2CCCC2CN2C(=S)NC[C@@H]2Cc2ccc(O)cc2)C(=S)N1CC1CCCCC1 (some centres not stated) -2.13%, CS/C(=C\[N+](=O)[O-])Nc1ccccc1 -3.31%, O=C(CNC(=O)N1CC(=O)Nc2ccccc21)Nc1cc(Cl)ccc1Cl 2.5%, Cc1nc(SCC(=O)NCCN2C(=O)CSC2=O)nc(C)c1C -1.28%, COc1ccc(N(C(C)C(=O)NN=C2CCCC2)S(C)(=O)=O)cc1 (configuration not stated) -0.44%, Cn1c(CN2CCCC2)nc2cc(NC(=O)COc3ccccc3)ccc21 -2.79%, O=C(NCc1ccco1)/C(=C\c1cccs1)NC(=O)c1ccccc1 -0.346%, CCOc1cc(/C=C(\C#N)C(=O)NCc2cccnc2)ccc1O -2.42%, COc1ccc(C2=NS(=O)(=O)N(C)C(C(=O)NCc3ccccn3)=C2)cc1 -2.51%, O=C(NCCc1ccccc1)C1CCC(=O)N(Cc2cccc(C(F)(F)F)c2)C1 (configuration not stated) -2.36%, Nc1ccc(S(=O)(=O)c2ccccc2)nc1 -0.688%, C=CCOC(=O)C1=C[C@H](c2ccc(C(F)(F)F)cc2)[C@@H](CCCO)[C@H](OCC)O1 -3.55%, CC1CS(=O)(=O)CCN1N=Cc1ccc([N+](=O)[O-])o1 (configuration not stated) -2.66%, CC(C(=O)Nc1nccs1)c1ccc([N+](=O)[O-])cc1 (configuration not stated) 4.15%, CC(CCc1ccccc1)NC(=O)c1ccc(NC(=O)c2cccc(Br)c2)cc1 (configuration not stated) -0.796%, Cc1cc(C)cc(NC(=O)Cc2ccc(NC3=NC4CS(=O)(=O)CC4S3)cc2)c1 (configuration not stated) 0.308%, O=C(NCCS(=O)(=O)N1CCC2(CC1)OCCO2)c1ccc(F)cc1 -0.969%, C/C=C/C(=O)Nc1cccc(C2=NOC3(C2)C[C@@H](C(N)=O)N(C(=O)c2cc([N+](=O)[O-])cc([N+](=O)[O-])c2C)C3)c1 (some centres not stated) -2.11%, CCOC(=O)c1c(NC(=S)NC)sc2c1CCCC2 -1.04%, CCOc1cc(/C=N/Nc2cc(C)nc3ccc(C)cc23)ccc1O -1.72%
